# Measured values published in ChEMBL document CHEMBL3988442, “University of Dundee, Small-Polar-MMV Screening Library” (2021).
# For some assays here: Results with a measured potency or affinity are listed apart.
# Assays:
# Parameters in all cases: scale not given: direction of the effect not stated beside the values
# [1] = biological target: Protein translocase subunit SecA (Escherichia coli (strain K12)) (UniProt P10408); assay: Assay to Identify E. coli SecA ATPase Inhibitors; assay type: functional; conditions: 30 µM
# [2] = biological target: T1, Ubiquitin-activating enzyme e1, putative (Leishmania donovani (strain BPK282A1)) (UniProt E9BSI1); assay: Leishmania donovani Ubiquitin Activating Enzyme (LdE1); assay type: functional; conditions: 30 µM
# T1 sequence (whole entry): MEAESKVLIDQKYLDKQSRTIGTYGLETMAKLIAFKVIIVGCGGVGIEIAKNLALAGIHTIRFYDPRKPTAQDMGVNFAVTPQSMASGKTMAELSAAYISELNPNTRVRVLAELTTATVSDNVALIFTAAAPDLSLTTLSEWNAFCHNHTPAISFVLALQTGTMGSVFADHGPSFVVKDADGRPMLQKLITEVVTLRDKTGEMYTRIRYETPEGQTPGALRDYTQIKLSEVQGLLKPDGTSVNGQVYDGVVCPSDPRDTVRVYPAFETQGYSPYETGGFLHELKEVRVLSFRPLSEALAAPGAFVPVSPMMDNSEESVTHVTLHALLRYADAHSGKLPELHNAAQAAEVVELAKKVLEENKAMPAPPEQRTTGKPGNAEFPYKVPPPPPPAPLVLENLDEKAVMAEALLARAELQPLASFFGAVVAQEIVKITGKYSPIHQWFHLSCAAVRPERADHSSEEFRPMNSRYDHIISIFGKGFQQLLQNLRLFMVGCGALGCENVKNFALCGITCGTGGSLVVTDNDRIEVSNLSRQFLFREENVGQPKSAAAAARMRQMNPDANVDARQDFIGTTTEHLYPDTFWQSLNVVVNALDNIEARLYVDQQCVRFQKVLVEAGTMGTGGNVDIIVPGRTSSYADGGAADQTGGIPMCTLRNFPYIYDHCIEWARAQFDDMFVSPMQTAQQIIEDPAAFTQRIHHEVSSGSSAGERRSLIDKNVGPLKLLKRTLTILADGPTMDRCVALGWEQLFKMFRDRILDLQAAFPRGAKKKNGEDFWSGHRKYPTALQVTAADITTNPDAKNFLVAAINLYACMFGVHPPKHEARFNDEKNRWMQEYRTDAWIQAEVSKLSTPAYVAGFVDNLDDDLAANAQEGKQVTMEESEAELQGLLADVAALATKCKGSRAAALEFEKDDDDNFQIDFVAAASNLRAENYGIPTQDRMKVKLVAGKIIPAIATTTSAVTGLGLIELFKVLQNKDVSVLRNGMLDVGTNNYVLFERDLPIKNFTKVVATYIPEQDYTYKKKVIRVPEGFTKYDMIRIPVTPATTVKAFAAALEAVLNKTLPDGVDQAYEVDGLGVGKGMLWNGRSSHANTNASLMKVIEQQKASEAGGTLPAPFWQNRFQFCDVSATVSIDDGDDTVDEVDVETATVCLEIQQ
# [3] = biological target: AMP-activated protein kinase, AMPK (Homo sapiens) (UniProt P54646+O43741+P54619+Q9UGJ0+Q9Y478+Q13131+Q9UGI9); assay: AMP-dependent Kinase enzyme assay. An in vitro enzyme assay that detects ADP turnover that is directly proportional to AMPK activity. This uses naive AMPK that is activated during the assay with MK-8722; assay type: functional; conditions: 30 µM
# [4] = biological target: Sialic acid-binding Ig-like lectin 9 (Homo sapiens) (UniProt Q9Y336); assay: Hs-Siglec9 ALPHAscreen SOP 20170721; conditions: 10 µM
# Trypanosoma cruzi = assay: Trypanosoma cruzi phosphomannomutase and mannose-1-phosphate guanylyltransferase assay; assay type: functional; conditions: 10 µM
# [5] = biological target: T2, Arginase-2, mitochondrial (Homo sapiens) (UniProt P78540); assay: in vitro enzyme assay to detect the production of urea directly proportional to the activity of Arginase II; assay type: functional; conditions: 33.3 µM; also: in the data most compounds retested in dose-response had high values
# T2 sequence (whole entry): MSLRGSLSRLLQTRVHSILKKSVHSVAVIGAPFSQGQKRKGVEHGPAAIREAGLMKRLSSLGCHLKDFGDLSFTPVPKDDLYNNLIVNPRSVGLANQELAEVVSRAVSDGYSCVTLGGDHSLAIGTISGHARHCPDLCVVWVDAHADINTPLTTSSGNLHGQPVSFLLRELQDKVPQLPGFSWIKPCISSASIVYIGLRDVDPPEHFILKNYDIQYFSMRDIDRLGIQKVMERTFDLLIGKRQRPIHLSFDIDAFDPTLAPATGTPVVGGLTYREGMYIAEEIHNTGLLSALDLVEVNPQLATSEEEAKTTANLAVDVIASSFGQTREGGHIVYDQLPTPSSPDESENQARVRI
# [6] = biological target: T3, Proteasome subunit beta (Trypanosoma cruzi) (UniProt O96673); assay: Trypanosoma cruzi proteasome chymotrypsin-like activity (TcProtChymo) assay.; also: in the data most compounds retested in dose-response had high values; assay type: functional; conditions: 9.37 µM
# T3 sequence (whole entry): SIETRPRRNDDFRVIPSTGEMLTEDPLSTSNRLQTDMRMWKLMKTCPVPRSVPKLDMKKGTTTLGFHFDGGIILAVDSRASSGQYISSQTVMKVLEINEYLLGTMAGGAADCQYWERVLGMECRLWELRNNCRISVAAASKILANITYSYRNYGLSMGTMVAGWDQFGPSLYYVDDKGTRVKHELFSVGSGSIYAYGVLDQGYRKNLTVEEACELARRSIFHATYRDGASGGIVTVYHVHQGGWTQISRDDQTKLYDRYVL
# Homo sapiens = organism: Homo sapiens; assay: To identify inhibition of the IFN signalling (Jak-Stat) pathway via expression of an eGFP reporter gene under the control of an IFN-stimulated response element (ISRE) containing MxA promoter.; assay type: functional; conditions: 30 µM
# [7] = biological target: T4, Tyrosyl-tRNA synthetase, putative (Trypanosoma cruzi (strain CL Brener)) (UniProt Q4DSP6); assay: Trypanosoma cruzi tyrosyl tRNA synthetase (TcYRS) _High Tyrosine SOP; assay type: functional; conditions: 30 µM; also: in the data most compounds retested in dose-response had high values
# T4 sequence (whole entry): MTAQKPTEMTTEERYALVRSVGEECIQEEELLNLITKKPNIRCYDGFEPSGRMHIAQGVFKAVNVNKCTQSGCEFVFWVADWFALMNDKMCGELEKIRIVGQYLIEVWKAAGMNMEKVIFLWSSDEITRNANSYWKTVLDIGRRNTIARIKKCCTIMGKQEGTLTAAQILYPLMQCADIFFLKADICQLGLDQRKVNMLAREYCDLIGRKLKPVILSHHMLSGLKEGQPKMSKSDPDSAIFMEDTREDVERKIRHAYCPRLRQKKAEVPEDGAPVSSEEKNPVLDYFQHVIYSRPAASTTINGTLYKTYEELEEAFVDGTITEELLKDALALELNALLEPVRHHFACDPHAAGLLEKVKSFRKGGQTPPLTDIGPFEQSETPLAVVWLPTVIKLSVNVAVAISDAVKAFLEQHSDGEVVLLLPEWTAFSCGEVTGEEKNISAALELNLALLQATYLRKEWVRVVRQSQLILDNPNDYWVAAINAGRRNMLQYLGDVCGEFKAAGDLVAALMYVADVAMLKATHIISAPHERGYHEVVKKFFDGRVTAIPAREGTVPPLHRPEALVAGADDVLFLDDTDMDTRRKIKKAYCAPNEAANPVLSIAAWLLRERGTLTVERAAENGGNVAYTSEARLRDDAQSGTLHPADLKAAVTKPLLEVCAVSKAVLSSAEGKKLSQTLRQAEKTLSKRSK
# [8] = biological target: T4, Tyrosyl-tRNA synthetase, putative (Trypanosoma cruzi (strain CL Brener)); assay: Trypanosoma cruzi tyrosyl tRNA synthetase (TcYRS) SOP; assay type: functional; conditions: 30 µM
# [9] = biological target: Chromo domain-containing protein 1 (Saccharomyces cerevisiae (strain ATCC 204508 / S288c) (Baker's yeast)) (UniProt P32657); assay: ScCHD-1 Enzyme Inhibition Assay; assay type: functional; conditions: 30 µM; also: in the data most compounds retested in dose-response had high values
# Chromo domain-containing protein 1 (Saccharomyces cerevisiae (strain ATCC 204508 / S288c) (Baker's yeast)), sequence (P32657 whole entry, the tested form may be a part): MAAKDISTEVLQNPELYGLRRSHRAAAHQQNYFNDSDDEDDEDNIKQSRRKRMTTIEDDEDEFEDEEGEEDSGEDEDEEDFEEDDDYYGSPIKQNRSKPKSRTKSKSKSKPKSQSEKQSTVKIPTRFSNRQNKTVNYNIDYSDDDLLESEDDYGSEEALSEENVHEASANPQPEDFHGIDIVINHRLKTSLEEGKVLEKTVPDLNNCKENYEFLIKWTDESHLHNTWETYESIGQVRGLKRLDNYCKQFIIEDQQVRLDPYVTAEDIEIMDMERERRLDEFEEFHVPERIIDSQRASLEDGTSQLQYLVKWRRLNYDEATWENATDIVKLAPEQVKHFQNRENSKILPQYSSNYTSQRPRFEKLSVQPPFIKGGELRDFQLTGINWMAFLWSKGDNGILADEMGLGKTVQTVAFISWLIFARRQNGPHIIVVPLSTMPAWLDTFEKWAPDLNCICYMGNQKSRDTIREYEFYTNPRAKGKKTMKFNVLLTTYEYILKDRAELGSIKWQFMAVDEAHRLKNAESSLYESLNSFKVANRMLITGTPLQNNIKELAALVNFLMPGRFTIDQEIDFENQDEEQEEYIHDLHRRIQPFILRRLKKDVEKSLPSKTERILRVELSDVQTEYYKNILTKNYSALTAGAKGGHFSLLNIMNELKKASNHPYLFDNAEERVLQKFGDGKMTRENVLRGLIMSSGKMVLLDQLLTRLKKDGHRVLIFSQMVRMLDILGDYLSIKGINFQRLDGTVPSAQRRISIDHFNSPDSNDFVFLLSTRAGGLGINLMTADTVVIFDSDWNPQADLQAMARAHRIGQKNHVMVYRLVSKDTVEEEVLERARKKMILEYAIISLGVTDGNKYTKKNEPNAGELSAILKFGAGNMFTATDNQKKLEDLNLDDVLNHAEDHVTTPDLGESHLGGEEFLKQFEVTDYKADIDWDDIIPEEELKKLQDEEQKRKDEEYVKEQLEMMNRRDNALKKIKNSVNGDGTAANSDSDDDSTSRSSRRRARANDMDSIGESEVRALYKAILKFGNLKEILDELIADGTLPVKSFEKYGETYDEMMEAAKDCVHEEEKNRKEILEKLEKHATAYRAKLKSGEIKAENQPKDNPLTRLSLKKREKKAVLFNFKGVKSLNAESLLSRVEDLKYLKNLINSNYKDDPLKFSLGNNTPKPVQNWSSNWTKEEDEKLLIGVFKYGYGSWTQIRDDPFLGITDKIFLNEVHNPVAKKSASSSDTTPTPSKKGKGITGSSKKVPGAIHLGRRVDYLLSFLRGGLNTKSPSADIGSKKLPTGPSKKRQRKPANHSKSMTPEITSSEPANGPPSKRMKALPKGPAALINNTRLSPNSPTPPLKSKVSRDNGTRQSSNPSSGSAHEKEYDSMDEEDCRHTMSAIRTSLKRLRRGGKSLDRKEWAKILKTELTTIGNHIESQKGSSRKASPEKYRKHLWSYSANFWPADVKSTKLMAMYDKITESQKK
# Sialic acid-binding Ig-like lectin 9 (Homo sapiens), sequence (Q9Y336 whole entry): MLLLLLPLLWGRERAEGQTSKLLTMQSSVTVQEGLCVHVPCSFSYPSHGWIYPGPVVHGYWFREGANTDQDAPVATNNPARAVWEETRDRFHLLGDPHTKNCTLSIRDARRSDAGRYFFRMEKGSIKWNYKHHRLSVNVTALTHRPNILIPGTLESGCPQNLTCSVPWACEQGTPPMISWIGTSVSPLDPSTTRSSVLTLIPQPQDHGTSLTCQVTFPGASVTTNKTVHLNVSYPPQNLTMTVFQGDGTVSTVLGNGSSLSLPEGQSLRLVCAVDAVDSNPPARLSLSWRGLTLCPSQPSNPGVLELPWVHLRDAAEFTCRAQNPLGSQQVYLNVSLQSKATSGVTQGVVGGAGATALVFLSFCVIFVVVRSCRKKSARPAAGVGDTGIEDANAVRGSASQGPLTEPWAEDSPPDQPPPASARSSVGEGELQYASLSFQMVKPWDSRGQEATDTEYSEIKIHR
# Protein translocase subunit SecA (Escherichia coli (strain K12)), sequence (P10408 whole entry): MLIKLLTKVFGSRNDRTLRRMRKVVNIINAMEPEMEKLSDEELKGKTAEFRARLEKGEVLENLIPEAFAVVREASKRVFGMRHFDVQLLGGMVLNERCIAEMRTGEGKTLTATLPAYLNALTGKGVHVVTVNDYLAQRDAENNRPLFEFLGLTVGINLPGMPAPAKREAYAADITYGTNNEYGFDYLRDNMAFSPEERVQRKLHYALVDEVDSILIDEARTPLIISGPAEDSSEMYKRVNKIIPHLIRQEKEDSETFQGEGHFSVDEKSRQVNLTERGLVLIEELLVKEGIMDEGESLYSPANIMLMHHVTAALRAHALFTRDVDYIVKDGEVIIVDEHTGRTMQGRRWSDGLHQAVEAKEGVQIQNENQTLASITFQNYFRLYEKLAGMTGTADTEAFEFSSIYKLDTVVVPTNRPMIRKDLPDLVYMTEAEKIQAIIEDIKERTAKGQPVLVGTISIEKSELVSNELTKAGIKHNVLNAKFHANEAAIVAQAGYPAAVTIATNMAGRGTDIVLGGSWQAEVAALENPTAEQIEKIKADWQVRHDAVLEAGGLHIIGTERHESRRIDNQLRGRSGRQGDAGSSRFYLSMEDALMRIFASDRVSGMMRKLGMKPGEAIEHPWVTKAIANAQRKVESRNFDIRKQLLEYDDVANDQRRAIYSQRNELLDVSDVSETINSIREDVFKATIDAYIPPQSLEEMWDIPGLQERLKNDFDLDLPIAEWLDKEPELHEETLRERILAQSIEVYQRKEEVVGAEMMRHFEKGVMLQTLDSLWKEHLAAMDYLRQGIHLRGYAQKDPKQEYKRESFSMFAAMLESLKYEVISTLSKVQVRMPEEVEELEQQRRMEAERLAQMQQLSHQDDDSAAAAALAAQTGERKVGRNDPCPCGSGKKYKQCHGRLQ
SMILES,Percent Effect [1] [%],Percent Effect [2] [%],Percent Effect [3] [%],Percent Effect [4] [%],Percent Effect (Trypanosoma cruzi) [%],Percent Effect [5] [%],Percent Effect [6] [%],Percent Effect (Homo sapiens) [%],Percent Effect [7] [%],Percent Effect [8] [%],Percent Effect [9] [%]
O=C(COC[C@H]1CC[C@H]2[C@H](CCN2c2ncccn2)O1)N1CCCC1,-2.35,24.7,-1.6,1.45,0,-1.2,7.62,13.1,5.21,13.6,-1.93
COCc1cn([C@@H]2c3ccccc3C3(CCNCC3)[C@H]2O)nn1,-4.27,9.72,2.64,16.1,6.71,24.7,3.16,3.98,4.21,10.3,-5.28
CNc1cc(C2CCCN2Cc2ccccc2C(=O)O)ccn1 (configuration not stated),-4.24,-6.76,3.65,-0.354,-1.19,-0.696,7.33,7.54,8.6,11.7,-11.7
COc1ccc(OCc2nc(C(=O)N3CC[C@H](O)[C@@H](O)C3)co2)cc1,-5.04,2.7,-0.405,4.91,-3.09,-0.476,12.8,-0.834,6.88,12.2,-4.44
Cc1nccc(-c2cccc(NCC(=O)N3CCNC3=O)c2)n1,-3.58,21.1,-11.7,0.813,6.82,-1.44,11.2,16.4,10.3,28.4,-9.15
Cc1cnn(CC2CCCN2Cc2ncc(-c3ccccc3)o2)c1 (configuration not stated),-1.68,-5.41,-10.1,-3.94,-9.53,4.01,8.11,10.7,10.3,18.5,-6.8
COc1cc2ncn(CC(=O)NCCCN(C)C)c(=O)c2cc1OC,-1.85,1.33,-1.58,0.564,-8.84,-3.35,7.76,-4.68,4.23,-53.9,-7.79
Cc1cc(-c2cnc(NCc3cccnc3)nc2C(C)(C)C)on1,-1.82,0,24.3,4.38,-3.74,-0.699,8.37,43.3,6.38,6.41,-0.51
CCNC(=O)N(C)Cc1ccc(SC)c(OC)c1,-3.35,21.6,-5.93,0.171,4.49,7.92,9.72,-1.36,7.92,3.66,92.2
O=C(Nc1ccc(F)cc1)N1C[C@H]2C[C@H](C(=O)N3CCOCC3)[C@@H](C1)O2,-1.74,7.79,3.92,3.78,0.493,4.52,2.44,29.3,4.23,14.1,-6.94
COCc1ccccc1C(=O)NCCCN1CCCC1C(=O)N(C)C (configuration not stated),0.173,8.22,-7.48,6.16,2.94,-2.27,15.8,13.9,3.23,12.5,-6.47
CC(Cn1cccn1)NC(=O)NCCc1ccc(Cl)s1 (configuration not stated),-0.239,22.8,0.135,-8.1,-0.283,1.52,9.75,5.52,3.45,16.5,-2.95
CCN1C(=O)CCC12CCCN(Cc1nccs1)CC2 (configuration not stated),-5.45,8,11.7,0.513,2.56,-0.699,8.37,9.53,7.45,16.7,-1.64
c1csc(-c2nc(CN3CCOC(Cn4cncn4)C3)cs2)c1 (configuration not stated),-4.12,7.89,-2.14,1.07,-3.83,0,15.5,-10.6,4.43,6.17,-6.35
CC(C)NC(=O)COc1nc(C(C)C)no1,-4.66,-2.7,-12.4,41.5,9.07,16.2,4.48,6.57,-0.529,9.76,-4.43
Cc1cc2n(n1)CC(CNC1CCN(Cc3ccccc3C)CC1)CN2 (configuration not stated),-8.28,0,-15.1,13.7,0.684,-2.73,2.49,16.5,4.3,3.7,-2.06
Cc1n[nH]c(C2CN(C(=O)c3ccco3)CCO2)n1 (configuration not stated),-4.76,2.63,7.87,3.79,1.07,0,4.51,25.8,6.38,7.79,-0.969
Cn1cccc1C(=O)Nc1cc(F)ccc1OCC1CCCO1 (configuration not stated),-2.17,-2.6,2.66,13.6,6.74,2.85,0.507,4.16,-5.83,0,-1.65
O=C(Nc1ccc(F)cc1F)Nc1c[nH]c(=O)[nH]c1=O,0.161,10.4,5.76,-2.96,-5.03,0.645,6.09,8.21,-1.06,3.85,-9.44
CCn1nccc1CNC(=O)NC1CCCCC1,-3.38,7.79,7.6,-2.52,-7.18,0,9.98,12,1.07,3.7,-2.19
Cc1cnn(CC(C)NCc2csc(-c3ccco3)n2)c1 (configuration not stated),-3.81,-3.8,10.6,-3.77,-5.44,-3.66,10.1,18.9,11.5,2.53,-23.7
COc1ccccc1C(=O)N1CCCC1Cn1cc(C)cn1 (configuration not stated),-3.53,18.9,-13.2,-6.09,-4.25,-2.81,4.68,-3.42,11.3,18.5,-4.38
